Source: PubChem
sEH act: soluble epoxide hydrolase activators, primary screen, biochemical, human sEH; Bifunctional epoxide hydrolase 2 (Homo sapiens), P34913; purified human sEH enzymatic activity, activator screen; activation, % at 2 µM; hit rate 0.04% among 91,000; in the data active = activation above about 37%
sEH inhibitor: soluble epoxide hydrolase inhibitors, primary screen, biochemical, human sEH | Bifunctional epoxide hydrolase 2 (Homo sapiens), P34913 | recombinant human sEH enzymatic activity assay | inhibition, % at 2 µM | hit rate 0.34% among 91,000; in the data active = inhibition above about 80%
Cav3 T inh: Cav3.2 calcium influx blockers – cell-based, Fluo-4 calcium fluorescence, FDSS, MLSMR library, primary screen; hit rate 4% among 100,000; Cav3.2-expressing cells; stronger effect = lower value; B-score at 10 µM; Voltage-dependent T-type calcium channel subunit alpha-1H (Homo sapiens), O95180;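 active = single-dose well whose peak fluorescence ratio is a statistical outlier from its plate by either plate-standardised score or position-corrected B-score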
PostGolgi yeast: phenotypic screen on post-Golgi transport, primary screen. post-Golgi transport phenotypic cell assay. inhibition, % at 10 µM. hit rate 0.9% among 98,000;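 also: yeast cells grown in 1536-well plates; yeast grown about 18 h at 30C before absorbance read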
PostGolgi ctrl: growth inhibition of yeast control strain, primary screen, counter-screen for post-Golgi transport modulator project. hit rate 5% among 98,000. inhibition, % at 10 µM. efflux-deficient yeast background strain, growth absorbance A615, 16 h
* hit, by the source's call; . = not tested or not shown. Sampled rows, rich in hits. Any-hit rate of the full collection: about 7.8%. Rule as the data show it, unless noted: active = inhibition above about 30%; inactive = the rest.

SMILES | sEH act | sEH inhibitor | Cav3 T inh | PostGolgi yeast | PostGolgi ctrl
O=C(COc1ccc(Cl)cc1Cl)N1CCN(C/C=C/c2ccccc2)CC1 | 0.9 | -0.8 | -2.03 | 104.0* | 66.0*
CC(C)(C)n1c(O)c(C=Nc2ccc3c(c2)CCC3)c(=O)[nH]c1=O | 4.9 | -4.5 | -2.31 | 1.3 | 44.6*
Nc1ccccc1C(=O)OC1CSC1 | -8.0 | 6.1 | 0.193 | -1.4 | 29.4
COC(=O)CCCNC(=O)CN1CC(c2ccccc2)CC1=O (configuration not stated) | 3.6 | -6.0 | -0.25 | 1.0 | 8.3
COC(=O)C1=C(c2cc3ccccc3s2)C[C@@H]2CC[C@H]1N2C(=O)NCc1ccccc1 | . | . | -2.35 | . | .
CC1(C)C2CC=C(CN3CCC(O)CC3)C1C2 (configuration not stated) | 0.7 | -0.5 | 0.306 | -8.7 | 13.7
Cc1cc(C)n(CCOC(=O)C2C(C=C(Cl)Cl)C2(C)C)n1 (configuration not stated) | -2.9 | 5.8 | -6.62* | 8.7 | 23.8
CCCSc1nc(O)c(CC)c(=O)n1C(C)CC (configuration not stated) | -0.9 | 3.4 | 0.236 | -2.1 | -3.1
CN1CCc2nc3sc(C(=O)NC(C)(C)C)c(N)c3cc2C1 | 0.3 | 1.3 | 0.675 | 96.3* | 68.3*
CCN(c1ccc(C(O)(C(=O)OC)C(F)(F)F)cc1)S(=O)(=O)c1ccc(C)cc1 (configuration not stated) | 4.3 | -6.2 | -4.9* | -2.0 | 35.4*
CCCCCCCC(=O)NC(Oc1ccccc1[N+](=O)[O-])C(Cl)(Cl)Cl (configuration not stated) | -3.9 | -0.4 | -6.86* | 4.6 | 8.8
O=C(Nc1cccnc1)c1c(O)c2c(n(Cc3ccccc3)c1=O)CCCC2 | . | . | -2.82 | -1.1 | 38.5*
CCCC1COC(Cn2cncn2)(c2ccc(Cl)cc2Cl)O1 (configuration not stated) | 17.3 | -17.9 | -1.33 | 85.1* | 95.8*
CCOC(=O)C(O)(c1ccc(N(CC)S(=O)(=O)c2ccc(C)cc2)cc1)C(F)(F)F (configuration not stated) | 9.3 | -8.8 | -6.15* | -12.8 | 1.1
O=C(Cc1ccccc1)OCCN1CCCCC1 | -0.5 | 0.9 | 0.297 | 8.0 | 6.4
N#Cc1c(/N=C/c2c(O)n(Cc3ccco3)c(=O)[nH]c2=O)sc2c1CCCC2 | 0.7 | -2.2 | -2.83 | -6.0 | -3.4
CCn1nc(-c2ccccc2)nc2c(=O)n(C)c(=O)nc1-2 | . | . | -1.67 | 105.6* | 101.6*
CCOC(=O)C(O)(c1ccc(N(C)C(=O)COc2ccccc2)cc1)C(F)(F)F (configuration not stated) | 1.8 | -3.9 | 0.434 | . | .
CN1C(=O)/C(=C/c2ccc(N3CCCCCC3)o2)C(=O)NC1=S | 10.1 | -7.5 | -4.46* | . | .
Cc1nc2c(=O)n(C)c(=O)nc-2n(C)n1 | -28.9 | 31.9 | . | . | .
CCOP(=S)(OCC)SCC(=O)NC(C(=O)O)C(C)C (configuration not stated) | 26.7 | -28.9 | 0.704 | 0.2 | 6.5
Cn1c(O)c(C(=N)COc2cccc(Cl)c2)c(=O)n(C)c1=O | 4.4 | -6.5 | -0.312 | 3.6 | -0.5
O=C(c1sc2ccccc2c1Cl)N1CCC2(CC1)OCCO2 | -10.3 | 8.4 | -3.28 | 3.7 | 46.3*
CCn1ncc(/C=C2/CC3C4CC=C5CC(O)CCC5(C)C4CCC3(C)C2=O)c1C (configuration not stated) | -14.6 | 17.6 | . | . | .
CCOP(=O)(CN(CC)CCNP(=O)(OCC)OCC)OCC | . | . | -0.212 | 18.0 | -6.7
SMILES | sEH act | sEH inhibitor | Cav3 T inh | PostGolgi yeast | PostGolgi ctrl
CCC(=NCc1ccc(F)cc1)c1c(O)n(C)c(=O)n(C)c1=O | -0.2 | -0.9 | 0.17 | 19.0 | 8.8
C[N+]1(C)CCC(OC(=O)C(c2ccccc2)c2ccccc2)CC1 | . | . | -4.37* | . | .
CN1C[C@H](CNC(=O)OCc2ccccc2)C[C@@H]2c3cccc4c3c(cn4C)C[C@H]21 | . | . | -4.4* | . | .
Fc1ccc(C2=CCN(C(c3cccs3)c3nnnn3CCc3ccccc3)CC2)cc1 (configuration not stated) | 6.5 | -4.1 | -1.8 | 4.3 | 43.1*
CCOC(=O)c1ccc(N2C(=O)CC(N3CCC(C#N)(c4ccccc4)CC3)C2=O)cc1 (configuration not stated) | -8.6 | 8.8 | 0.322 | -4.7 | 19.1
O=C(C1CC(=O)N(C2CCCCCCC2)C1)N1CCC2(CC1)OCCO2 (configuration not stated) | -4.5 | 3.1 | 1.54 | -1.4 | -1.7
CCCNC(=O)N1[C@H]2CC[C@@H]1C(C(=O)OC)=C(c1cccc(OC)c1OC)C2 | . | . | 0.444 | . | .
CN1C(=O)/C(=C\c2ccc(N3CCCCC3)o2)C(=O)NC1=S | -3.2 | 3.4 | -4.83* | 0.6 | -0.8
CCOC(=O)C(O)(c1ccc(NC(=O)NC2CCCCC2)cc1)C(F)(F)F (configuration not stated) | -94.9 | 95.0* | -1.87 | -7.2 | -2.1
CC1(C)CC(=O)C(C2(O)C(=O)NC(=O)NC2=O)=C(O)C1 | . | . | -0.119 | 0.7 | 7.4
CCOC(=O)N(C)c1ccc(C(O)(C(=O)OC)C(F)(F)F)cc1 (configuration not stated) | 5.8 | -0.4 | 0.461 | . | .
CCC(C)(C)n1nnnc1C(c1cccs1)N1CC=C(c2ccc(F)cc2)CC1 (configuration not stated) | 1.6 | -3.0 | -1.5 | 4.2 | 40.9*
NC(=O)c1cn(C2OC(CO)C(O)C2O)c2ncnc(N)c12 (configuration not stated) | . | . | -4.74* | . | .
O=c1[nH]c(=O)n(CCC2=CCCCC2)c(O)c1C=Nc1cccc(F)c1 | 5.1 | -3.2 | 0.297 | 1.7 | 10.8
O=C(Cc1ccccc1)Oc1cccc(N2C(=O)CCC2=O)c1 | -6.3 | 6.0 | -0.0325 | 2.7 | 32.8*
Cc1ccc2nc3c(cc2c1)CC1(C(=O)N(C)C(=O)N(C)C1=O)C1COCCN31 (configuration not stated) | 3.9 | -3.2 | 0.543 | -2.8 | 31.7*
Nc1c(C(=O)NC2CCCC2)c2nc3ccccc3nc2n1CC1CCCO1 (configuration not stated) | . | . | -6.44* | -1.6 | 62.2*
CCCCCCOc1ccc(CN2CCN(CCO)CC2)cc1 | 2.1 | -1.1 | 0.834 | 89.1* | 31.4*
CCCCN1C(=O)NC(=O)C2(Cc3c(nc4c(C)cccn4c3=O)N3CCc4ccccc4C32)C1=O (configuration not stated) | -5.8 | 5.3 | . | 1.0 | 39.4*
COC(=O)C1=C(c2cc3ccccc3s2)C[C@@H]2CC[C@H]1N2C(=O)NCc1ccc(F)cc1 | . | . | -3.35* | . | .
Cc1ccc(N2C(=O)/C(=C/c3ccc(CN(CCC#N)S(C)(=O)=O)o3)C(=O)NC2=S)cc1C | -11.1 | 11.2 | 1.15 | -3.3 | -1.6
C#CCOCOCC#CCN(CC)CC | 0.3 | 2.5 | -0.139 | 13.9 | -2.5
CC[C@@H](C(N)=O)N1CCCC1=O | . | . | 0.617 | . | .
Cc1cccc(N2C(=O)/C(=C/c3ccc(CN(CCC#N)S(C)(=O)=O)o3)C(=O)NC2=S)c1 | -13.9 | 15.4 | 1.02 | 12.4 | 5.1
COc1ccccc1/C=C1/C(=N/O)C2CCN1CC2 | . | . | 0.286 | 2.0 | 9.6
